The structures appear in SMILES notation. In all, about 390,000 compounds went through this assay and about 17,000 (4.4%) were called active. A call without a number means that no potency is given here. Another 8% or so got no clear call; they are omitted. Calls follow the shape of the dose curve; as a rule, active = well fitted inhibition curve with a large enough effect; inconclusive = small, poorly fitted or top-dose-only effect; inactive = no such curve, though single readings can be large or run the other way. This excerpt belongs to a sample that is enriched for actives.
Potency is read from the fitted curve at half-maximal effect.

In the assay the target is Lysine-specific demethylase 4A (Homo sapiens) (UniProt O75164). Put plainly: qHTS Assay for Inhibitors of JMJD2A-Tudor Domain. Also: nearly all actives have a fitted effect of over 50% in size. As to conditions: AlphaScreen JMJD2A-Tudor / H3K4me3 peptide binding; series mostly up to 114 µM. A general note: In qHTS, concentration-response curves come from the screen itself.
Chain of Lysine-specific demethylase 4A (Homo sapiens) (O75164 whole entry, looked up, the tested form may be a part): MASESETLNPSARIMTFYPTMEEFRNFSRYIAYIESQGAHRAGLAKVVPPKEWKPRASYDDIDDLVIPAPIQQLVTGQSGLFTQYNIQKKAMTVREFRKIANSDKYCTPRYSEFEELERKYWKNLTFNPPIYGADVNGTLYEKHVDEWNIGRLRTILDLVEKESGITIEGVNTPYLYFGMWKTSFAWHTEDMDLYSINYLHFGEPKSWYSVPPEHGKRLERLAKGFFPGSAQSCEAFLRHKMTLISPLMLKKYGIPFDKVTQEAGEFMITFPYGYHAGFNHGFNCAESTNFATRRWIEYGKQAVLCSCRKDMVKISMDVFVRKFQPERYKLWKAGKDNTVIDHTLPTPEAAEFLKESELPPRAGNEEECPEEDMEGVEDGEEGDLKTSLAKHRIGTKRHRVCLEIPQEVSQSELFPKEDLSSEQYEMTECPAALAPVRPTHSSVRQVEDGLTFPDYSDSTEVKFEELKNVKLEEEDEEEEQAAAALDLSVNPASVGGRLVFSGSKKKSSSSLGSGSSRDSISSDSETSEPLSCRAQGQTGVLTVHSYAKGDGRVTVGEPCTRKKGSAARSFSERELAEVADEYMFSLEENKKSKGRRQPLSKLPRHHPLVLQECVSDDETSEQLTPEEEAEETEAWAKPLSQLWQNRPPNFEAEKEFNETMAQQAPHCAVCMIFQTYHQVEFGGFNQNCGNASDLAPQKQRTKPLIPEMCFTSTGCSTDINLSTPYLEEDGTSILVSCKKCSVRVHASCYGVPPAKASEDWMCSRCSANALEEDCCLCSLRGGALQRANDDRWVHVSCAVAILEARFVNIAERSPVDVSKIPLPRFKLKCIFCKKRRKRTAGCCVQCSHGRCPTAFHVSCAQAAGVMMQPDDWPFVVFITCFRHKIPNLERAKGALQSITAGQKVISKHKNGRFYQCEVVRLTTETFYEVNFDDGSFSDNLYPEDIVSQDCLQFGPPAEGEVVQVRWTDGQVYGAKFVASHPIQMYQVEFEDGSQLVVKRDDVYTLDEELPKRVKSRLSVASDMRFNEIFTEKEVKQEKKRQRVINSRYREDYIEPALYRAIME
With `CCOC(=O)c1ccc(NC(=O)c2ncn(-c3ccccc3)n2)cc1`, the Potency entry was “inactive”.

As to `COc1ccc(CCCc2nnc(SCc3nc4ccccc4c(=O)[nH]3)n2C)cc1`, the Potency is 15.8 µM (active).

Consider `O=C(COc1ccc(/C=N/NS(=O)(=O)c2ccccc2)cc1)NCCc1ccccc1`, for which the Potency entry is “inactive”.

Consider `CC1(C)CC(N2CCN(C(c3ccccc3)c3ccccc3)CC2)=CC(=[N+]2CCCCC2)C1`, for which the Potency was 25.1 µM (active).

Regarding `CCc1ccccc1NC(=O)Cn1c(=O)n(-c2cccc(C)c2)c(=O)c2c1c1cc(OC)ccc1n2C`, the Potency entry was “inactive”.

For the compound `COc1cccc(-c2cc(C(=O)Nc3ccc(C)cc3)[nH]n2)c1`, the Potency result was “inactive”.

For the compound `COc1cc(Br)c(-c2sc(Nc3ccccc3)n[n+]2-c2ccccc2)cc1OC`, the Potency entry was “inactive”.

In the case of `COc1ccccc1CNC(=O)CCCCn1c(=O)c2ccccc2n(CC(=O)Nc2cc(Cl)ccc2C)c1=O`, the Potency result is “inactive”.

As to `COc1ccc(C)cc1Nc1n[n+](-c2ccccc2)c(-c2cccc(Cl)c2Cl)s1`, the Potency entry is “inactive”.

As to `Cc1noc(C)c1-c1ccc2ncnc(NCc3ccc(F)c(F)c3)c2c1`, the Potency entry is “inactive”.

With `O=[N+]([O-])c1cc(-c2nc(-c3ccccc3)no2)ccc1NCc1ccco1`, the Potency entry was “inactive”.

Turning to `Nc1ccc(N=Nc2ccccc2Cl)c(N)n1`, the Potency was 25.1 µM (active).

Take `O=C(O)c1cccc2c1C(=O)N(C1CCCCC1)C2`: the Potency entry is “inactive”.

For `CC1=C(C(=O)N2CCN(c3cccc(C(F)(F)F)c3)CC2)C2(CCCCC2)OC1=O`, the Potency result was “inactive”.

Consider `CCOc1ccc(NC(=O)Cn2cc(C(=O)c3ccc(C)cc3)c(=O)c3cc4c(cc32)OCCO4)cc1`, for which the Potency entry is “inactive”.

Consider `CCOc1ccc(CC(=O)NC2CCN(Cc3ccccc3)CC2)cc1`, for which the Potency result was “inactive”.

Consider `O=C(CC1SC(N2CCOCC2)=NC1=O)Nc1ccccc1F` (centres undefined), for which the Potency entry was “inactive”.

On to `COc1ccc(Cc2nnc(N/N=C/c3ccccc3O)[nH]c2=O)cc1OC`, for which the Potency is 28.2 µM (active).

On to `COc1ccc(CNC(=O)COC(=O)C(CCSC)N2C(=O)c3ccccc3C2=O)cc1` (centres undefined), for which the Potency result was “inactive”.

On to `CCOc1ccc(NC(=O)Cn2c(=O)n(CCCC(=O)NCc3ccc4c(c3)OCO4)c(=O)c3ccccc32)cc1`, for which the Potency result is “inactive”.

Turning to `C=CCn1c(C23CC4CC(CC(C4)C2)C3)n[nH]c1=S`, the Potency was 11.2 µM (active).

As for `O=C(c1ccc2c(c1)N(Cc1ccc(F)cc1)C(=O)c1ccccc1S2(=O)=O)N1CCN(c2ccccn2)CC1`, the Potency result was “inactive”.

With `Nc1ccc2[nH]c(=S)sc2c1`, the Potency was 3.55 µM (active).

Regarding `CCCN(CCC)C(=O)C(Cc1ccccc1)NS(=O)(=O)c1ccc2c(c1)c(=O)n(C)c(=O)n2C` (centres undefined), the Potency entry was “inactive”.

For `CCCN1C(=O)C(O)(CC(=O)c2ccc(CC)cc2)c2cc(Br)ccc21` (centres undefined), the Potency entry was “inactive”.

`COc1ccccc1C(=O)Nc1c(C(=O)N(C)Cc2ccccc2)sc2nc(C)c(Cl)c(C)c12`: the Potency result was “inactive”.

As for `Cn1c(COc2ccccc2C(C)(C)C)nc2ccccc21`, the Potency entry is “inactive”.

In the case of `Brc1ccc(/C=N/N2CCN(C3c4ccccc4-c4ccccc43)CC2)s1`, the Potency result was “inactive”.

Consider `CC(Sc1nnnn1C1CCCCC1)C(=O)O` (centres undefined), for which the Potency was 11.2 µM (active).

For the compound `CCOc1ccc(CNC(=O)C2CCCN(S(=O)(=O)N(CC)c3ccc(OCC)cc3)C2)cc1` (centres undefined), the Potency entry is “inactive”.

For `CCCCN(CCCNC(=O)c1cc(Nc2ccccc2OC)nc2ccccc12)c1ccccc1`, the Potency result was “inactive”.

Consider `Cc1ccc2cc(CCNC(=O)c3c(-c4ccccc4Cl)noc3C)c(=O)[nH]c2c1`, for which the Potency result was “inactive”.

On to `O=C(Cn1nnc(-c2ccc3c(c2)OCO3)n1)NCc1ccco1`, for which the Potency result was “inactive”.

For the compound `Cc1ccccc1CNC(=O)c1cccc(NC(=O)c2nsc3ccccc23)c1`, the Potency entry was “inactive”.

In the case of `CCn1c(CN2CCC(C)CC2)nc2cc(NC(=O)c3ccccc3[N+](=O)[O-])ccc21`, the Potency result is “inactive”.

`COc1ccc([C@H]2CC(=O)C=C(c3ccc(C)cc3)C2)cc1`: the Potency result is “inactive”.

Regarding `Cc1ccc(OCCOCCOc2ccc(Br)cc2/C=N\NC(=O)c2ccncc2)cc1`, the Potency result is “inactive”.

Take `Cc1ccc(C)c(N2CCN(CCCNC(=O)Nc3ccc(Cl)cc3)CC2)c1`: the Potency result is “inactive”.

On to `Cc1nc2c(-c3ccccc3)c(C)nn2c(C)c1CCC(=O)NCCc1ccccc1`, for which the Potency result was “inactive”.

Turning to `Cc1nnc(SCC(=O)NNC(=O)c2ccc(Cl)cc2)n1CC1CCCO1` (centres undefined), the Potency result was “inactive”.

`CC(=O)NC(c1cccs1)c1cc(Cl)c2cccnc2c1O` (centres undefined): the Potency entry is “inactive”.

Turning to `COc1ccc(Cn2ccc3nc(C)c(C(=O)Nc4ccc(C)c(F)c4)cc3c2=O)cc1`, the Potency result is “inactive”.

Regarding `CC(=O)Nc1cccc(NC(=O)CSc2nccn2Cc2ccc3c(c2)OCO3)c1`, the Potency entry was “inactive”.

For `Fc1cccc(-n2ncc3c2ncn2nc(-c4ccccc4Cl)nc32)c1`, the Potency entry was “inactive”.

As to `COc1ccc(CCNc2nc3c(-c4cccc(F)c4)nnn3c3ccccc23)cc1OC`, the Potency result was “inactive”.

`C/C(=N\NC(=O)c1ccccc1F)c1ccccn1`: the Potency was 35.5 µM (active).

As for `COc1cccc(OC)c1OCCN1CCN(C(=O)c2ccco2)CC1`, the Potency result is “inactive”.

As for `COCCNC(=O)Nc1ccc2nc(-c3ccco3)c(-c3ccco3)nc2c1`, the Potency is 20 µM (active).

Take `COc1cccc(CNC(=O)c2ccc3c(c2)sc2nc(-c4cccc(OC)c4)cn23)c1`: the Potency entry is “inactive”.

With `O=C(CN1C(=O)c2ccc([N+](=O)[O-])cc2C1=O)Nc1nnc(C2CC2)s1`, the Potency is 79.4 µM (active).

`O=C(/C=C/c1ccccc1)N1CCN(Cc2cc(=O)n3nc(-c4ccccc4F)sc3n2)CC1`: the Potency result was “inactive”.

On to `CCOc1ccccc1N1C(=O)CC(Sc2nccc(C)n2)C1=O` (centres undefined), for which the Potency result is “inactive”.

As to `O=C(O)c1cccnc1Sc1ncnc2sc3c(c12)CCC3`, the Potency is 31.6 µM (active).

As for `Cc1ccc(Cn2c(=O)n(-c3ccc(C)cc3)c(=O)c3c2c2cc(C)ccc2n3C)cc1`, the Potency entry is “inactive”.

For `CCOC(=O)c1cnc(SCC(=O)Nc2ccccc2C(=O)OC)nc1N`, the Potency result was “inactive”.

Consider `Oc1ccc(C2Nc3cccc4cccc(c34)N2)cc1`, for which the Potency was 44.7 µM (active).

For the compound `Cc1cccc(Cn2c(CN3CCC(C(=O)NCc4ccccc4Cl)CC3)cc3ccccc32)c1`, the Potency entry was “inactive”.

Take `COC(=O)c1ccc(NC(=O)CCc2c(C)nc3c(c(C)nn3-c3ccc(C)cc3)c2C)cc1`: the Potency result is “inactive”.

Regarding `Cn1c(SCC(=O)C(C)(C)C)nnc1-c1ccccn1`, the Potency entry is “inactive”.

Take `O=C(NC1CC(=O)N(c2ccc(F)cc2)C1)c1ccc(S(=O)(=O)N2CCCC2)cc1` (centres undefined): the Potency entry is “inactive”.

For `Cc1ccc(C)c(N2CCN(C(c3ccccc3)c3nnc(-c4ccccc4)o3)CC2)c1` (centres undefined), the Potency result was “inactive”.

On to `Cc1ccc(S(=O)(=O)N2CCN(c3ccccc3)CC2)cc1C`, for which the Potency entry is “inactive”.

In the case of `Cc1ccc2onc(CC(=O)N3CCN(c4ccc(Cl)cc4)CC3)c2c1`, the Potency entry was “inactive”.

For the compound `COc1ccc(OC)c(NC(=O)CN2CCCN(Cc3cc(C)ccc3C)S2(=O)=O)c1`, the Potency entry is “inactive”.

The values are drawn from PubChem BioAssay AID504339 (National Center for Advancing Translational Sciences (NCATS), 2011).
